Among the test systems are DU-145 prostate; K-562 leukemia; MALME-3M melanoma; MDA-MB-231 breast; RXF 393 renal; SF-268 CNS; SF-295 CNS; SF-539 CNS; UACC-257 melanoma; M14 melanoma; HCT-15 colon; HT29 colon; SNB-75 CNS; SNB-19 CNS; U251 CNS; PC-3 prostate; SK-MEL-5 melanoma; UACC-62 melanoma; LOX IMVI melanoma; SK-MEL-28 melanoma.
Assay in all cases: NCI-60 one-dose screen, 48 h (100 = growth as untreated, 0 = no growth, -100 = all killed)
Common to all, as to settings: 10 µM unless noted

About 83,000 compounds went through this panel and 20% of them were active in at least one assay; those are over-represented in the sample as a whole.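 Cell lines were cultured in 96-well plates, exposed to a single compound concentration, and assessed for percent growth 48 hours later.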 Values without a mark were called inactive. The source made the active and inactive calls. The calls were made as follows: active = growth percent below 10; inactive = the rest.

With `NC1=C(c2nn[nH]n2)C(c2ccccc2Cl)c2ccc3ccccc3c2O1` (stereo not given), the growth in the experiment with DU-145 prostate is 93.4%; in the experiment on K-562 leukemia it was 22.6%; with MALME-3M melanoma it was 64%; in the experiment with MDA-MB-231 breast, 63.7%; in the experiment on RXF 393 renal, 79.3%; in the experiment with SF-268 CNS, 73.2%. Further, the growth is 88.9% in the experiment on SF-295 CNS; 79.2% in the experiment on SF-539 CNS; 84.7% in the experiment with UACC-257 melanoma; 61.3% in the experiment with M14 melanoma; 46.8% with HCT-15 colon; 132% in the experiment with HT29 colon. The growth with SNB-75 CNS is 56.7%; with SNB-19 CNS, 79.2%; in the experiment on U251 CNS it was 77.8%; with PC-3 prostate, 57.5%; with SK-MEL-5 melanoma it was 58%; in the experiment on UACC-62 melanoma, 71.2%. The growth is 77.8% with LOX IMVI melanoma and 75.6% in the experiment on SK-MEL-28 melanoma.
With `Oc1ccc(Cl)cc1Cc1cc(Cl)cc(Cl)c1O`, the growth was 33.2% in the experiment on DU-145 prostate; 5.3% (active) with K-562 leukemia; -19.5% (active) in the experiment on MALME-3M melanoma; 69.2% in the experiment with MDA-MB-231 breast; 74% in the experiment on RXF 393 renal; 42.3% in the experiment on SF-268 CNS. The growth in the experiment with SF-295 CNS is -15.1% (active); in the experiment with SF-539 CNS it was 19.8%; with UACC-257 melanoma it was 74.1%; with M14 melanoma, 65.9%; with HCT-15 colon, 41.2%; in the experiment with HT29 colon it was 107%. The growth was 60.5% in the experiment on SNB-75 CNS; 34.8% with SNB-19 CNS; 13% in the experiment on U251 CNS; -0.0941% (active) in the experiment on PC-3 prostate; 5.53% (active) in the experiment on SK-MEL-5 melanoma; -9.82% (active) in the experiment on UACC-62 melanoma. The values for the growth in the experiment on LOX IMVI melanoma and in the experiment on SK-MEL-28 melanoma were 20.2% and 31.2%, respectively.
On to `CCn1cnc2c1c(=O)[nH]c(=O)n2CC1CCC(CNS(=O)(=O)c2ccc(OC3CCOCC3)c(F)c2)CC1` (stereo not given), for which the growth in the experiment with DU-145 prostate was 76.8%; with K-562 leukemia it was 39.2%; in the experiment on MALME-3M melanoma, 58.2%; with MDA-MB-231 breast it was 47.8%; in the experiment with RXF 393 renal, 53.1%; in the experiment on SF-268 CNS it was 82.8%. Further, the growth in the experiment with SF-295 CNS was 58.5%; in the experiment with SF-539 CNS, 54.7%; in the experiment with UACC-257 melanoma, 59.8%; in the experiment on M14 melanoma, 48.5%; in the experiment on HCT-15 colon it was 86.6%; in the experiment with HT29 colon it was 37.8%. Also, the growth in the experiment with SNB-75 CNS was 7.93% (active); in the experiment with SNB-19 CNS, 59%; in the experiment on U251 CNS, 67.9%; with PC-3 prostate, 45.9%; in the experiment on SK-MEL-5 melanoma, 60.1%; in the experiment with UACC-62 melanoma, 24.1%. Also, the growth was 38.4% with LOX IMVI melanoma and 64.1% in the experiment on SK-MEL-28 melanoma.
`NS(=O)(=O)c1ccc(-n2nc(-c3ccc(Cl)cc3)c3ccccc3c2=O)cc1`: the growth in the experiment with DU-145 prostate was 111%; with K-562 leukemia it was 84.2%; in the experiment on MALME-3M melanoma, 182%; in the experiment with MDA-MB-231 breast it was 87.9%; in the experiment on RXF 393 renal, 98.8%; in the experiment on SF-268 CNS it was 98.1%. In addition, the growth was 97.3% in the experiment with SF-295 CNS; 89.4% in the experiment on SF-539 CNS; 116% in the experiment on UACC-257 melanoma; 103% in the experiment on M14 melanoma; 94.5% in the experiment on HCT-15 colon; 97.1% in the experiment with HT29 colon. Further, the growth in the experiment on SNB-75 CNS is 79.2%; in the experiment on SNB-19 CNS it was 85.6%; in the experiment with U251 CNS, 103%; in the experiment with PC-3 prostate, 75.3%; in the experiment with SK-MEL-5 melanoma, 90.3%; in the experiment on UACC-62 melanoma, 89.2%. The growth with LOX IMVI melanoma was 83.6%; with SK-MEL-28 melanoma, 117%.
Take `O=C(CCCCCCSc1nc(-c2ccccc2)cc(-c2ccccc2)n1)NO`: the growth with DU-145 prostate was 36.3%; with K-562 leukemia, 11.3%; in the experiment on MALME-3M melanoma, 14.3%; in the experiment on MDA-MB-231 breast, 40.8%; in the experiment on RXF 393 renal, 6.08% (active); in the experiment with SF-268 CNS it was 62.3%. Besides, the growth in the experiment with SF-295 CNS was 41.7%; in the experiment with SF-539 CNS, 53.1%; with UACC-257 melanoma it was 29%; in the experiment with M14 melanoma, 31.7%; in the experiment with HCT-15 colon, 32.6%; in the experiment on HT29 colon, 8.32% (active). Also, the growth was 21.2% with SNB-75 CNS; 47.3% with SNB-19 CNS; 35% in the experiment with U251 CNS; 49.7% with PC-3 prostate; 9.17% (active) with SK-MEL-5 melanoma; 12.8% in the experiment with UACC-62 melanoma. Moreover, the growth was 3.67% (active) in the experiment on LOX IMVI melanoma and 39.9% in the experiment with SK-MEL-28 melanoma.
For the compound `COc1ccc(/C=N/Nc2cc(=O)[nH]c3ccc(C)cc23)cc1`, the growth in the experiment with DU-145 prostate was 105%; in the experiment on K-562 leukemia, 79.5%; with MALME-3M melanoma it was 114%; in the experiment with MDA-MB-231 breast, 126%; in the experiment on RXF 393 renal, 95.4%; in the experiment with SF-268 CNS, 115%. Besides, the growth in the experiment with SF-295 CNS was 96.2%; in the experiment on SF-539 CNS, 101%; in the experiment with UACC-257 melanoma, 105%; in the experiment on M14 melanoma, 86.3%; in the experiment with HCT-15 colon it was 87.9%; in the experiment on HT29 colon it was 94.7%. Moreover, the growth with SNB-75 CNS is 108%; with SNB-19 CNS, 95.2%; with U251 CNS it was 97.1%; with PC-3 prostate, 79.1%; in the experiment on SK-MEL-5 melanoma, 69%; with UACC-62 melanoma, 89.4%. Besides, the growth is 91.5% in the experiment with LOX IMVI melanoma and 101% with SK-MEL-28 melanoma.
Take `c1ccc(CO[C@H]2CO[C@H]3[C@@H]2OC[C@@H]3Oc2ccc(Nc3ncnc4ccsc34)cc2)cc1`: the growth with DU-145 prostate was 89%; with K-562 leukemia, 62.1%; in the experiment on MALME-3M melanoma, 53.4%; in the experiment with MDA-MB-231 breast, 71.7%; in the experiment with RXF 393 renal it was 83.1%; in the experiment with SF-268 CNS it was 78%. The growth in the experiment with SF-295 CNS is 63.3%; in the experiment with SF-539 CNS it was 73.1%; in the experiment on UACC-257 melanoma, 78%; with M14 melanoma it was 79.5%; in the experiment on HCT-15 colon, 78.7%; in the experiment with HT29 colon it was 81.9%. Also, the growth in the experiment with SNB-75 CNS is 87.5%; with SNB-19 CNS it was 82.7%; with U251 CNS, 81.9%; in the experiment with PC-3 prostate, 80.3%; in the experiment on SK-MEL-5 melanoma, 9.33% (active); in the experiment on UACC-62 melanoma, 59.9%. In addition, the growth was 78.8% in the experiment with LOX IMVI melanoma and 88.9% in the experiment with SK-MEL-28 melanoma.

For the origin of these results see PubChem BioAssay (NCI).
